# Screens (PubChem BioAssay)
# Only some compounds are listed: those with a hit (about 21% of all), similar ones and a draw of the others.
# ClpP mod – qHTS Assay for Activators of ClpP; ATP-dependent Clp protease proteolytic subunit (Bacillus subtilis (strain 168)), P80244; purified B. subtilis ClpP, FRET peptide cleavage, 20 min; Potency, µM (titrated, usually from 57.5 µM), without a hit: at the top dose activity change, negative = active; actives 1.9% (n = 340,000); AID 651965, 2013; active means well fitted falling curve with a large enough effect; inconclusive means small, poorly fitted or top-dose-only effect; inactive means no such curve, though single readings can be large or run the other way; further: potency means the concentration at half of the fitted maximal effect; the source files actives as falling curves though it sought activators and does not explain the sign; nearly all actives have a fitted effect of over 65% in size
#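 FRET quenching reversal measured ClpP activation: 10 microg/mL B. subtilis ClpP at pH 8 with the FRET-FV decapeptide, read at 430 nm after 320 nm excitation. The 20-min minus 0-min signal was scaled between DMSO/no-enzyme wells and ADEP (5.8 microM final).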
# TDP1 cell CPT – DT40-hTDP1 cell growth loss with CPT | chicken DT40 Tdp1-/-;hTDP1 cells + 20 nM CPT, ATP luminescence, 48 h | Potency, µM (titrated, usually from 46.2 µM), for the others: top-dose activity change, negative = growth inhibition, hits mostly inhibitors | actives 12% (n = 420,000) | AID 686979; further: potency means the concentration at half of the fitted maximal effect; on the % scale 0 is the no-effect control and ±100 the full control effect; nearly all actives have a fitted effect of over 55% in size
#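 Chicken DT40 Tdp1-/- cells complemented with human TDP1, 400 cells/well, exposed to compounds plus 20 nM camptothecin for at least 48 h at 37 C; viability read as ATP content by CellTiter-Glo luminescence.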
# IL1B secr inh – blocks inflammasome-driven IL-1 beta release. THP-1 LPS/ATP IL-1B secretion, AlphaLISA, 16 h; active compounds read low. activity change, % at 57.5 µM. actives 4.7% (n = 360,000). AID 743279; in the data active means activity change below about -50%; inconclusive means mostly about -30% to -49%; further: on the % scale 0 is the no-effect control and ±100 the full control effect
#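 Secreted IL-1B measured by AlphaLISA bead assay after 16 h compound exposure of THP-1 cells; compounds (final up to 57.5 uM) added 1 h before LPS (250 ng/mL) and ATP (1.25 mM) stimulation; lower signal means less secretion.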
# DRD3 antagonist – antagonists of human D3 dopamine receptor. max response, negative = inhibition, %. P35462. actives 2.5% (n = 360,000). D3R cells, DiscoveRx beta-arrestin luminescence, antagonist mode; active compounds read low. AID 652054; in the data active means max response below about -50%; inconclusive means no clear call, values can overlap the other calls; further: on the % scale 0 is the no-effect control and ±100 the full control effect
# Target sequence (P35462 whole entry, looked up): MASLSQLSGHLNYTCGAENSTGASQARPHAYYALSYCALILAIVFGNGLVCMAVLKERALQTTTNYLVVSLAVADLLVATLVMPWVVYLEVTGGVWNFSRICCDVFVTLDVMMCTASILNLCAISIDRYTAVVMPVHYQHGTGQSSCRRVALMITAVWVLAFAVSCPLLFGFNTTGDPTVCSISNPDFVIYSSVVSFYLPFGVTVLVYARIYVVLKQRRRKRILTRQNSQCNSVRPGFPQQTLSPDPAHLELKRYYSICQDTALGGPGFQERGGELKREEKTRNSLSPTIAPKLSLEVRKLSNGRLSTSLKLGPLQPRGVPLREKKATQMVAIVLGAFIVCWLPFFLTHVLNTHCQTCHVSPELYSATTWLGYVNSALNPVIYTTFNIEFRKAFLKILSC
#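 Cells plated overnight at 1500 cells/well, then exposed to library compounds with dopamine controls for 90 minutes at 37 degrees C. DiscoveRx reagent added for 30–60 minutes at room temperature; luminescence read, quantitative HTS format.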
# TDP1 cell noCPT – qHTS for Inhibitors of human tyrosyl-DNA phosphodiesterase 1 (TDP1): qHTS in cells in absence of CPT; DT40 Tdp1-/- hTDP1 cells, no CPT, ATP luminescence, 48 h; Potency, µM (doses to about 46.2 µM), inactives show at the top dose activity change, negative = growth inhibition, usual class: inhibitors; actives 15% (n = 420,000); AID 686978, 2013; further: potency means the concentration at half of the fitted maximal effect; on the % scale 0 is the no-effect control and ±100 the full control effect; nearly all actives have a fitted effect of over 55% in size
#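 Chicken DT40 Tdp1-/- cells complemented with human TDP1, screened without camptothecin (DMSO vehicle only), 400 cells/well. Compounds pin-transferred, cells incubated at 37 °C for at least 48 hr. Growth read as ATP-dependent luminescence (CellTiter-Glo, 30 min at RT).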
# DRD3 agonist – D3 dopamine receptor (human) agonism; AID 652048; D3R DiscoveRx beta-arrestin cells, luminescence, 90 min; max activation, %; P35462; actives 0.58% (n = 410,000); in the data active means max activation above about 30%; further: 0% is about no effect
#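 Agonist-mode cell screen: cells plated at 1500/well and incubated overnight at 37 °C, then exposed to library compounds for 90 min at 37 °C. Detection reagent was added for 30–60 min at room temperature, and luminescence was read.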
# Numbers without * were called inactive; ? = inconclusive; · = not tested or not shown. Unless noted, the call rests on the fitted dose curve; in most records, active means well fitted inhibition curve with a large enough effect; inconclusive means small, poorly fitted or top-dose-only effect; inactive means flat fitted curve, though single readings scatter.
SMILES,ClpP mod,TDP1 cell CPT,IL1B secr inh,DRD3 antagonist,TDP1 cell noCPT,DRD3 agonist
COc1ccccc1-c1cccc2nccn12,4.9%,?,-0.8,-12.1,-14.9%,-11.2
CCOc1ccc(C(=O)NCCc2sc(-c3ccc(OC)c(OC)c3)nc2C)cc1,4.2%,·,·,·,·,16.1
CC1CCN(c2ccc3c(c2)S(=O)(=O)c2cccc(C(=O)NC[C@@H]4CCCO4)c2C3=O)CC1,0.7%,13µM*,35.3,107.8,?,31.3*
CCOC(=O)Cc1csc(NC(=O)Nc2ccc(Cl)cc2)n1,0.7%,20.6µM*,-11.9,-16.0,16.4µM*,-5.1
O=C1C2C3C=CC(CC3)C2C(=O)N1c1ccc(Cl)cc1 (stereo not given),-2.1%,-7.5%,-7.1,-15.2,-17.6%,-1.6
CCc1nc2ccccc2c(C(=O)OCC(=O)C(C)(C)C)c1C,·,?,15.2,-2.4,18.4µM*,2.4
CCOC(=O)c1ccc(S(=O)(=O)N2CCN(c3nc(-c4cccs4)nc4ccccc34)CC2)cc1,10µM*,-19.8%,·,·,-22.2%,·
CCc1ccc(N=CC23c4ccccc4C(c4ccccc42)C2C(=O)N(c4ccc(OC)cc4)C(=O)C23)cc1 (stereo not given),0.0%,?,-14.7,?,18.4µM*,-4.1
Cc1sc2ncnc(N3CCC(C(=O)NCC(=O)Nc4ccc(F)c(F)c4)CC3)c2c1C,-1.0%,?,-78.9*,44.3,?,-26.0
Cc1cccc(NC(=O)COC(=O)CN2C(=O)c3ccccc3C2=O)c1,0.6%,0.6%,6.6,0.0,1.6%,-10.4
COc1cc(CN2CCCC(C(=O)c3ccc(C(C)(C)C)cc3)C2)cc(OC)c1O (stereo not given),·,?,-79.1*,-58.6*,?,-21.6
O=C(Nc1ccc(Cl)cc1)OCCn1nnnc1C(c1ccccc1Cl)N1CCOCC1 (stereo not given),1.2%,25.9µM*,-28.6,?,18.4µM*,-2.9
Cc1ccc(CS(=O)(=O)c2ccccc2-c2nnc(-c3ccc(Cl)cc3)o2)cc1,?,?,21.4,24.6,18.4µM*,5.1
CCOc1cc(-c2c(C#N)c(N)nc3c2CCCC3C)ccc1O (stereo not given),-8.4%,9.2µM*,6.3,11.8,?,0.6
CCOc1ccc(/C=C/C(=O)Nc2cccc(C(C)=O)c2)cc1,1.8%,-85.1%,-2.3,9.6,0.581µM*,2.5
CN(c1ccccc1)S(=O)(=O)c1ccc(NC(=O)c2cccs2)cc1,·,?,-60.2*,-18.4,?,1.3
CCOC(=O)c1cnc2ccc(OCC)cc2c1NCc1cccnc1,?,?,?,10.9,?,-6.5
Cc1ccc(CNC(=O)c2ccc3c(c2)NC(=O)C(CS(=O)(=O)Cc2cccc(F)c2)N3)cc1 (stereo not given),4.1%,-9.7%,·,·,3.8%,-7.7
Cc1c(/C=N/NC(=O)c2cccnc2)c2ccccc2n1Cc1ccccc1,·,11.6µM*,55.9,17.5,7.31µM*,4.1
CCc1nnc(NC(=O)c2ccc3c(=O)n4c(nc3c2)CCC4)s1,-1.6%,-28.0%,-2.1,8.8,?,-2.3
O=C(c1ccncc1)N1CCC[C@@]2(CCN(Cc3ccncc3)C2)C1,·,?,·,·,-5.8%,·
Cc1[nH]c2ccccc2c1/C=N/NC(=O)c1cccs1,-2.7%,?,51.8,7.3,-7.1%,-2.6
COc1ccc(S(=O)(=O)N2CCC(C(N)=O)CC2)cc1C(=O)N1CCCCCC1,·,4.5%,-7.4,8.4,-10.4%,0.7
COc1ccc(CN(C)C(=O)[C@H]2O[C@@H](n3cnc4c(N)ncnc43)[C@H](O)[C@@H]2O)cc1OC,-0.4%,-1.7%,2.2,3.9,6.9%,9.6
COc1ccc(-n2nc(C(=O)NCC(=O)Nc3cc(Cl)c(OC)cc3OC)c3ccccc3c2=O)cc1,1.0%,-38.6%,6.9,-1.0,-60.2%,3.7
Cc1cccc(NC(=O)C2CCN(C(=O)c3ccc(Cl)cc3)CC2)n1,0.7%,9.7%,19.7,7.3,?,5.1
COc1ccccc1CNC(=O)COc1ccccc1C(=O)c1cnn(-c2ccccc2)c1,-2.1%,23.1µM*,-6.6,-2.6,?,0.0
CC1CCC(C(C)C)C(OCC(O)CN2CCN(Cc3ccccc3)CC2)C1 (stereo not given),-3.1%,13µM*,?,-22.5,14.6µM*,-10.2
